{"source": "PubChem BioAssay", "assay": "differential killing of epithelial or mesenchymal cells, primary screen, imaging, PC-3E GFP, TEM4-18 mCherry, co-culture (AID 1345086);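 on all read-outs here: cells exposed to compound for 72 h before imaging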;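 on red/green cell ratio (normalised): normalised mesenchymal count divided by normalised epithelial count so high means epithelial killing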", "conditions": "imaging cell counts, at 1 µM; for red/green cell ratio (normalised): actives lie on both sides, counts scaled to control wells, 1 = unselective", "key": {"[1]": {"conditions": "measured here: epithelial PC-3E GFP cell survival"}, "[2]": {"conditions": "measured here: mesenchymal TEM4-18 mCherry cell survival"}}, "note": "Where “and” joins values, the source holds several entries; their conditions need not be identical. Identical values can stand only once. Calls of active or inactive are those of the source.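 How the source made its calls: active means compounds killing one labelled cell type while sparing the other, by normalised counts and ratio limits, not self-fluorescent; inactive means the rest.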", "data": [{"compound": "O=C1N=NC(=O)N1c1ccccc1", "values": [{"measurement": "red/green cell ratio (normalised)", "result": "0.86 (inactive)"}, {"measurement": "normalised cell number", "setting": "[1]", "result": 1.19}, {"measurement": "normalised cell number", "setting": "[2]", "result": 1.03}]}, {"compound": "CC(=O)OC[C@@]1(O)C[C@@]23CCC4c5ccoc5CC[C@]4(C)C2CC[C@@H]1C3", "note": "(some centres not stated)", "values": [{"measurement": "red/green cell ratio (normalised)", "result": "0.98 (inactive)"}, {"measurement": "normalised cell number", "setting": "[1]", "result": 0.89}, {"measurement": "normalised cell number", "setting": "[2]", "result": 0.88}]}, {"compound": "CC1O[C@@H](Oc2c(-c3ccc(O)c(O)c3)oc3cc(O)cc(O)c3c2=O)[C@H](O)[C@H](O)[C@H]1O", "note": "(some centres not stated)", "values": [{"measurement": "red/green cell ratio (normalised)", "result": "1.01 (inactive)"}, {"measurement": "normalised cell number", "setting": "[1]", "result": 1.01}, {"measurement": "normalised cell number", "setting": "[2]", "result": 1.02}]}, {"compound": "C[C@H]1[C@H](OC(=O)CCC(=O)O)O[C@@H]2O[C@]3(C)CC[C@H]4[C@H](C)CC[C@@H]1[C@@]24OO3", "values": [{"measurement": "red/green cell ratio (normalised)", "result": "0.81 (inactive)"}, {"measurement": "normalised cell number", "setting": "[1]", "result": 0.68}, {"measurement": "normalised cell number", "setting": "[2]", "result": 0.55}]}, {"compound": "C/C=C/[C@@H]1OC2=C(C(=O)O[C@H]2C)[C@H](O)[C@H]1O", "values": [{"measurement": "red/green cell ratio (normalised)", "result": "0.96 (inactive)"}, {"measurement": "normalised cell number", "setting": "[1]", "result": 0.76}, {"measurement": "normalised cell number", "setting": "[2]", "result": 0.73}]}, {"compound": "COc1cc(O)c2c(c1)C(=O)C1=C(C2=O)C(OC)OC1", "note": "(configuration not stated)", "values": [{"measurement": "red/green cell ratio (normalised)", "result": "1.02 (inactive)"}, {"measurement": "normalised cell number", "setting": "[1]", "result": 0.9}, {"measurement": "normalised cell number", "setting": "[2]", "result": 0.92}]}, {"compound": "O=C1NCC[C@@H]1Oc1ccc(Oc2cnc3ccc(Cl)cc3n2)cc1", "values": [{"measurement": "red/green cell ratio (normalised)", "result": "0.74 (inactive)"}, {"measurement": "normalised cell number", "setting": "[1]", "result": 1.03}, {"measurement": "normalised cell number", "setting": "[2]", "result": 0.76}]}, {"compound": "C=C1[C@@H](C)C2[C@H](Cc3c[nH]c4ccccc34)NC(=O)[C@]23C(=O)/C=C/C(=O)[C@H](O)/C(C)=C/[C@@H](C)C/C=C/[C@H]3[C@@H]1O", "note": "(some centres not stated)", "values": [{"measurement": "red/green cell ratio (normalised)", "result": "0.87 (inactive)"}, {"measurement": "normalised cell number", "setting": "[1]", "result": 1.25}, {"measurement": "normalised cell number", "setting": "[2]", "result": 1.09}]}, {"compound": "C=CC(C)(C)c1[nH]c2ccccc2c1C1=C(OC)C(=O)C(c2c(C(C)(C)C=C)[nH]c3ccccc23)=C(OC)C1=O", "values": [{"measurement": "red/green cell ratio (normalised)", "result": "0.88 (inactive)"}, {"measurement": "normalised cell number", "setting": "[1]", "result": 1.23}, {"measurement": "normalised cell number", "setting": "[2]", "result": 1.08}]}, {"compound": "CC#C[C@]1(O)CCC2C3CCC4=CC(=O)CCC4=C3[C@@H](c3ccc(N(C)C)cc3)C[C@@]21C", "note": "(some centres not stated)", "values": [{"measurement": "red/green cell ratio (normalised)", "result": "1 (inactive)"}, {"measurement": "normalised cell number", "setting": "[1]", "result": 1.09}, {"measurement": "normalised cell number", "setting": "[2]", "result": 1.09}]}, {"compound": "NC(=O)NCCCC(N)C(=O)O", "note": "(configuration not stated)", "values": [{"measurement": "red/green cell ratio (normalised)", "result": "1.05 (inactive)"}, {"measurement": "normalised cell number", "setting": "[1]", "result": 1.03}, {"measurement": "normalised cell number", "setting": "[2]", "result": 1.08}]}, {"compound": "CC1=CO[C@]2(C1=O)[C@H]1C(=O)O[C@]3(C[C@@H]2C)C(C)=CC(=O)O[C@]13O", "values": [{"measurement": "red/green cell ratio (normalised)", "result": "0.85 (inactive)"}, {"measurement": "normalised cell number", "setting": "[1]", "result": 1.16}, {"measurement": "normalised cell number", "setting": "[2]", "result": 0.99}]}, {"compound": "CC(C)[C@@H]1CC[C@]2(CO2)[C@@H]2C(=O)OCC(C(=O)O)=C[C@H]21", "values": [{"measurement": "red/green cell ratio (normalised)", "result": "1.02 (inactive)"}, {"measurement": "normalised cell number", "setting": "[1]", "result": 1.02}, {"measurement": "normalised cell number", "setting": "[2]", "result": 1.05}]}, {"compound": "CC/C=C\\[C@H](O)[C@H](O)C1=C(C)C(=O)[C@]2(O1)C(=O)N[C@@](OC)(C(=O)c1ccccc1)[C@@H]2O", "values": [{"measurement": "red/green cell ratio (normalised)", "result": "1.21 (inactive)"}, {"measurement": "normalised cell number", "setting": "[1]", "result": 0.79}, {"measurement": "normalised cell number", "setting": "[2]", "result": 0.95}]}, {"compound": "CC(C)(C)Oc1c(F)c(F)nc(F)c1Cl", "values": [{"measurement": "red/green cell ratio (normalised)", "result": "0.97 (inactive)"}, {"measurement": "normalised cell number", "setting": "[1]", "result": 0.78}, {"measurement": "normalised cell number", "setting": "[2]", "result": 0.76}]}, {"compound": "CC(=O)OC1CCC2(C)C(=CC=C3C2CCC2(C)C3CCC2C(C)/C=C/C(C)C(C)C)C1(C)C", "note": "(configuration not stated)", "values": [{"measurement": "red/green cell ratio (normalised)", "result": "1.04 (inactive)"}, {"measurement": "normalised cell number", "setting": "[1]", "result": 0.92}, {"measurement": "normalised cell number", "setting": "[2]", "result": 0.96}]}, {"compound": "Cc1ccc(S[C@H]2OC(CO)C(O)[C@H](O)[C@@H]2N)cc1", "note": "(some centres not stated)", "values": [{"measurement": "red/green cell ratio (normalised)", "result": "0.98 (inactive)"}, {"measurement": "normalised cell number", "setting": "[1]", "result": 1}, {"measurement": "normalised cell number", "setting": "[2]", "result": 0.97}]}, {"compound": "CO[C@H]1/C=C/C[C@@H](C)OC(=O)c2c(O)cc(O)cc2CC(=O)CCC1", "values": [{"measurement": "red/green cell ratio (normalised)", "result": "1.01 (inactive)"}, {"measurement": "normalised cell number", "setting": "[1]", "result": 0.98}, {"measurement": "normalised cell number", "setting": "[2]", "result": 0.98}]}, {"compound": "C[C@@H]1O[C@@H](O[C@H]2[C@@H](Oc3cc(O)c4c(c3)O[C@H](c3ccc(O)cc3)CC4=O)O[C@H](CO)[C@@H](O)[C@@H]2O)[C@H](O)[C@H](O)[C@H]1O", "values": [{"measurement": "red/green cell ratio (normalised)", "result": "1.11 (inactive)"}, {"measurement": "normalised cell number", "setting": "[1]", "result": 0.94}, {"measurement": "normalised cell number", "setting": "[2]", "result": 1.04}]}, {"compound": "CC(C)CC1OC23SCC(c4ccccc4)N2C(=O)C1C(C)S3", "note": "(configuration not stated)", "values": [{"measurement": "red/green cell ratio (normalised)", "result": "0.8 (inactive)"}, {"measurement": "normalised cell number", "setting": "[1]", "result": 1.19}, {"measurement": "normalised cell number", "setting": "[2]", "result": 0.96}]}, {"compound": "CC(=O)OCC1=C[C@]2(O)CC3=C(CC24O[C@@H]4C1=O)[C@@]1(C)CCCC(C)(C)[C@@H]1CC3", "note": "(some centres not stated)", "values": [{"measurement": "red/green cell ratio (normalised)", "result": "1.02 (inactive)"}, {"measurement": "normalised cell number", "setting": "[1]", "result": 0.93}, {"measurement": "normalised cell number", "setting": "[2]", "result": 0.94}]}, {"compound": "COc1c(F)c(F)cc(C(=O)O)c1F", "values": [{"measurement": "red/green cell ratio (normalised)", "result": "1.1 (inactive) and 1.01 (inactive)"}, {"measurement": "normalised cell number", "setting": "[1]", "result": "0.89 and 0.98"}, {"measurement": "normalised cell number", "setting": "[2]", "result": "0.98 and 0.99"}]}, {"compound": "C=CC(C)(C)c1ccc2[nH]c3c(c2c1)C[C@@H]1CC[C@@]2(O)C4=CC(=O)[C@@H]5O[C@@]4(CC[C@]2(C)[C@@]31C)OC5(C)C", "values": [{"measurement": "red/green cell ratio (normalised)", "result": "1.04 (inactive)"}, {"measurement": "normalised cell number", "setting": "[1]", "result": 0.97}, {"measurement": "normalised cell number", "setting": "[2]", "result": 1.01}]}, {"compound": "CO/N=C(/C(=O)NC1C(=O)N2C(C(=O)O)=C(C[N+]3(C)CCCC3)CSC12)c1csc(N)n1", "note": "(configuration not stated)", "values": [{"measurement": "red/green cell ratio (normalised)", "result": "1.01 (inactive)"}, {"measurement": "normalised cell number", "setting": "[1]", "result": 1.21}, {"measurement": "normalised cell number", "setting": "[2]", "result": 1.22}]}, {"compound": "COC(=O)C[C@H]1C(C)(C)C(=O)[C@@H]2CC3C4=CC(=O)O[C@@H](c5ccoc5)[C@]4(C)CCC3C1(C)C2=O", "note": "(some centres not stated)", "values": [{"measurement": "red/green cell ratio (normalised)", "result": "1.11 (inactive)"}, {"measurement": "normalised cell number", "setting": "[1]", "result": 0.84}, {"measurement": "normalised cell number", "setting": "[2]", "result": 0.94}]}, {"compound": "C[C@H]1OC(n2cc(F)c(=O)[nH]c2=O)C(O)[C@@H]1O", "note": "(some centres not stated)", "values": [{"measurement": "red/green cell ratio (normalised)", "result": "0.91 (inactive)"}, {"measurement": "normalised cell number", "setting": "[1]", "result": 1.27}, {"measurement": "normalised cell number", "setting": "[2]", "result": 1.16}]}, {"compound": "Nc1cc2ccccc2[nH]c1=O", "values": [{"measurement": "red/green cell ratio (normalised)", "result": "0.91 (inactive)"}, {"measurement": "normalised cell number", "setting": "[1]", "result": 1.14}, {"measurement": "normalised cell number", "setting": "[2]", "result": 1.04}]}, {"compound": "C=CC(C)(C)c1cccc2[nH]c3c(c12)C[C@@H]1CC[C@@]2(O)C4=CC(=O)[C@@H]5O[C@@]4(CC[C@]2(C)[C@@]31C)CC5(C)C", "values": [{"measurement": "red/green cell ratio (normalised)", "result": "1 (inactive)"}, {"measurement": "normalised cell number", "setting": "[1]", "result": 1.11}, {"measurement": "normalised cell number", "setting": "[2]", "result": 1.11}]}, {"compound": "CCCC1=CC(=O)[C@H](O)[C@H]1O", "values": [{"measurement": "red/green cell ratio (normalised)", "result": "1.01 (inactive)"}, {"measurement": "normalised cell number", "setting": "[1]", "result": 1.02}, {"measurement": "normalised cell number", "setting": "[2]", "result": 1.02}]}]}
